# Laboratory results as given in PubChem BioAssay.
# System: Lefty1
# Assay: Lefty1 binders on small-molecule microarrays, primary screen, biochemical, small-molecule microarray, 635/667 nm fluorescence (AID 1139)
# Details: small-molecule microarray binding, fluorescence 635/667; higher = more signal
row,Structure (SMILES),composite z-score
1,COCCn1c(C(=O)N2CCCC2)cc2c1C[C@H]1CN(C(=O)c3ccccc3)[C@@](Cc3ccccc3)(C(=O)OC)[C@@H]21,0.334
2,CC(C)(C)N1CC=CC23O[C@@H]4/C=C\CCCOC(=O)C4[C@H]2C(=O)N(CCCCCCO)[C@@H]3C1=O (some centres undefined),-1.11
3,CCCC[C@@H](O)C1=C(COC)Cn2c(=O)n(-c3ccccc3)c(=O)n2[C@H]1CO,-0.0726
4,COC(=O)[C@@H]1N=C(c2ccc(OCCCO)cc2)O[C@@H]1c1ccccc1CN=[N+]=[N-],-0.119
5,CN1C=C(C(=O)OCCS(C)(=O)=O)C(C(=O)OCCS(C)(=O)=O)=CC(CCCO)=CC1c1ccc(CN2CCCC2)cc1 (centres undefined),1.23
6,COCCOC(=O)N1C(=O)[C@@]2(c3ccccc31)[C@H](C(N)=O)[C@H]1C(=O)O[C@H](c3ccccc3)[C@H](c3ccccc3)N1[C@@H]2c1ccc(OCCO)cc1,0.619
7,CC(C)CNC(=O)[C@@H]1c2ccccc2C(=O)N(C(C)C)[C@H]1c1ccc(CO)cc1,-0.481
8,CC(C)c1ccc(NN2C(C(O)C(C)C)C=CC3C(=O)N(c4ccccc4)C(=O)C32)cc1 (centres undefined),0.172
9,COCCOC(=O)N1C(=O)[C@@]2(c3cc(C#CCC(C(=O)OC)C(=O)OC)ccc31)[C@H](C(=O)N1CCCCCCC1)[C@H]1C(=O)O[C@H](c3ccccc3)[C@H](c3ccccc3)N1[C@@H]2c1ccccc1OCCO,0.884
10,O=C(NCCO)C1=C[C@H](Oc2ccccc2I)[C@@H](O)[C@H](NCc2ccc(F)cc2)C1,1.45
11,COC(=O)Cn1c(C(=O)N(C)C)cc2c1C[C@H]1CN(C(=O)c3ccccc3)[C@@](Cc3ccc(OC)cc3)(C(=O)OC)[C@@H]21,-0.351
12,[N-]=[N+]=NCc1ccccc1C[C@]1(C(=O)NCc2ccccc2)N=C(c2ccc(OCCCO)cc2)O[C@H]1c1ccccc1CN=[N+]=[N-],-0.503
13,CC(=O)NCCCC[C@@H]1NC(=O)[C@H]2C[C@@H](C(=O)NCCCCCC[N+](C)(C)C)[C@@H](c3ccc(O)cc3)N2C1=O,1.41
14,[N-]=[N+]=NCc1ccccc1C[C@]1(C(=O)N2CCCCC2)N=C(c2ccc(OCCCO)cc2)O[C@H]1c1ccccc1,-0.599
15,COc1ccc(CCNC(=O)[C@@]2(Sc3ccc(C)cc3)CC(=O)N(C(C)C)[C@@H]2c2ccc(CO)cc2)cc1,-0.919
16,COC(=O)C(CC#Cc1ccc2c(c1)[C@]1(C(=O)N2)[C@H](c2ccc(O)cc2)N2[C@H](c3ccccc3)[C@H](c3ccccc3)OC(=O)[C@H]2[C@@H]1C(=O)N1CCc2cc(OC)c(OC)cc2C1)C(=O)OC,1.54
17,COc1ccccc1CN1C(=O)c2ccccc2[C@](Cc2ccccc2I)(C(=O)NCCCN(C)C)[C@@H]1c1ccc(CO)cc1,0.0523
18,CN1C(=O)C2C(C1=O)C1C=C(c3ccc(CO)cc3)C2C(c2cccs2)N1C (centres undefined),-0.295
19,NCCCC[C@@H]1NC(=O)[C@H]2C[C@@H](C(=O)NCc3ccc(F)cc3)[C@@H](c3cccc(OCCO)c3)N2C1=O,1.56
20,CC(C)(C)OC(=O)CC[C@]1(C(=O)N2CCOCC2)N=C(c2ccc(OCCCO)cc2)O[C@H]1c1ccccc1CN=[N+]=[N-],0.23
21,CC(C)[C@@H](C(=O)O)n1cc(-c2ccccc2)nn1,-0.0617
22,NCCCC[C@@H]1NC(=O)[C@H]2C[C@@H](C(=O)NCc3ccc(F)cc3)[C@@H](c3ccc(O)cc3)N2C1=O,0.296
23,O=C1OCCC=C[C@H]2OC34C=CCN(c5ccc(Cl)cc5)C(=O)[C@H]3N(CCO)C(=O)[C@@H]4C12 (some centres undefined),-0.837
24,O=C1O[C@@H](c2ccccc2)[C@@H](c2ccccc2)N2[C@@H](c3ccc(O)cc3)[C@]3(C(=O)Nc4ccc(C#CC5=CCCCC5)cc43)[C@@H](C(=O)N3CCCCCCC3)[C@H]12,1.29

# System: wheat germ agglutinin (Triticum aestivum), Alexa647-labelled
# Assay: wheat germ agglutinin binders on compound microarrays, profiling panel, artefact control for SMM control-protein annotation, biochemical, small-molecule microarray, 635/667 nm fluorescence (AID 1140);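 note: score merges 667 nm feature emission with signal to noise over triplicate slides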
# Details: WGA-A647 binding, 635 nm fluorescence, higher = more signal
row,Structure (SMILES),composite z-score
1,CC(C)C(=C=CC[C@@H](O)c1ccc(OCCO)cc1)CCO,-0.154
2,CC#CCO[Si](C#CCCCCCC)(C(C)C)C(C)C,0.064
3,CN(C)CCCC[C@@H]1NC(=O)[C@H]2C[C@@H](C(=O)NCc3ccc(F)cc3)[C@@H](c3ccc(O)cc3)N2C1=O,0.419
4,CC(C)N1CC=CC23O[C@@H]4C=CCCOC(=O)C4[C@H]2C(=O)N(CCCCCO)[C@@H]3C1=O (some centres undefined),0.717
5,COCCOC(=O)N1C(=O)[C@@]2(c3ccccc31)[C@H](C(=O)N1CCCCCCC1)[C@H]1C(=O)O[C@H](c3ccccc3)[C@H](c3ccccc3)N1[C@@H]2c1ccc(O)cc1,1.25
6,C#CCN([C@H](/C=C/C1CC1)[C@@H](O)Cc1ccccc1)[C@@H](Cc1ccccc1)C(=O)OC,-0.34
7,COC(=O)[C@@]1(Cc2ccc(F)cc2)[C@H]2c3cc(C(=O)N(C)C)n(CCn4cc([N+](=O)[O-])nc4C)c3C[C@H]2CN1C(=O)c1ccccc1,0.288
8,CCOC(=O)C[C@H]1[C@H](OC(=O)Cc2ccc3c(c2)OCO3)[C@@H](NC(=O)c2ccccc2)c2cc(OCCCO)ccc2N1C(=O)Cc1ccc(OC)cc1,0.674
9,C[N+](C)(C)CCCC[C@@H]1NC(=O)[C@H]2C[C@@H](C(=O)NCCCCCNC(=O)CS)[C@@H](c3ccc(O)cc3)N2C1=O,0.215
10,CN1C(=O)[C@]2(CCS(=O)(=O)c3ccccc3)N=C(c3ccc(OCCCO)cc3)O[C@@H]2c2ccccc21,0.318
11,O=C1O[C@@H](c2ccccc2)[C@@H](c2ccccc2)N2[C@@H](c3ccc(OCCO)cc3)[C@]3(C(=O)Nc4ccc(C#CCCO)cc43)[C@@H](C(=O)Nc3nc4ccccc4s3)[C@H]12,0.468
12,COCCn1c(C(=O)N2CCCC2)cc2c1C[C@H]1CN(C(=O)c3ccccc3)[C@@](Cc3ccccc3)(C(=O)OC)[C@@H]21,1.11
13,CC(C)(C)N1CC=CC23O[C@@H]4/C=C\CCCOC(=O)C4[C@H]2C(=O)N(CCCCCCO)[C@@H]3C1=O (some centres undefined),0.0119
14,CCCC[C@@H](O)C1=C(COC)Cn2c(=O)n(-c3ccccc3)c(=O)n2[C@H]1CO,0.858
15,COC(=O)[C@@H]1N=C(c2ccc(OCCCO)cc2)O[C@@H]1c1ccccc1CN=[N+]=[N-],0.939
16,CN1C=C(C(=O)OCCS(C)(=O)=O)C(C(=O)OCCS(C)(=O)=O)=CC(CCCO)=CC1c1ccc(CN2CCCC2)cc1 (centres undefined),0.837
17,COCCOC(=O)N1C(=O)[C@@]2(c3ccccc31)[C@H](C(N)=O)[C@H]1C(=O)O[C@H](c3ccccc3)[C@H](c3ccccc3)N1[C@@H]2c1ccc(OCCO)cc1,0.982
18,CC(C)CNC(=O)[C@@H]1c2ccccc2C(=O)N(C(C)C)[C@H]1c1ccc(CO)cc1,0.775

row,Structure (SMILES),composite z-score
1,CC(C)c1ccc(NN2C(C(O)C(C)C)C=CC3C(=O)N(c4ccccc4)C(=O)C32)cc1 (centres undefined),1.12
2,COCCOC(=O)N1C(=O)[C@@]2(c3cc(C#CCC(C(=O)OC)C(=O)OC)ccc31)[C@H](C(=O)N1CCCCCCC1)[C@H]1C(=O)O[C@H](c3ccccc3)[C@H](c3ccccc3)N1[C@@H]2c1ccccc1OCCO,1.46
3,O=C(NCCO)C1=C[C@H](Oc2ccccc2I)[C@@H](O)[C@H](NCc2ccc(F)cc2)C1,-1.25
4,COC(=O)Cn1c(C(=O)N(C)C)cc2c1C[C@H]1CN(C(=O)c3ccccc3)[C@@](Cc3ccc(OC)cc3)(C(=O)OC)[C@@H]21,0.86
5,[N-]=[N+]=NCc1ccccc1C[C@]1(C(=O)NCc2ccccc2)N=C(c2ccc(OCCCO)cc2)O[C@H]1c1ccccc1CN=[N+]=[N-],0.328
6,CC(=O)NCCCC[C@@H]1NC(=O)[C@H]2C[C@@H](C(=O)NCCCCCC[N+](C)(C)C)[C@@H](c3ccc(O)cc3)N2C1=O,0.16
7,[N-]=[N+]=NCc1ccccc1C[C@]1(C(=O)N2CCCCC2)N=C(c2ccc(OCCCO)cc2)O[C@H]1c1ccccc1,0.762
8,COc1ccc(CCNC(=O)[C@@]2(Sc3ccc(C)cc3)CC(=O)N(C(C)C)[C@@H]2c2ccc(CO)cc2)cc1,-0.29
9,COC(=O)C(CC#Cc1ccc2c(c1)[C@]1(C(=O)N2)[C@H](c2ccc(O)cc2)N2[C@H](c3ccccc3)[C@H](c3ccccc3)OC(=O)[C@H]2[C@@H]1C(=O)N1CCc2cc(OC)c(OC)cc2C1)C(=O)OC,0.384
10,COc1ccccc1CN1C(=O)c2ccccc2[C@](Cc2ccccc2I)(C(=O)NCCCN(C)C)[C@@H]1c1ccc(CO)cc1,0.0618
11,CN1C(=O)C2C(C1=O)C1C=C(c3ccc(CO)cc3)C2C(c2cccs2)N1C (centres undefined),0.742
12,NCCCC[C@@H]1NC(=O)[C@H]2C[C@@H](C(=O)NCc3ccc(F)cc3)[C@@H](c3cccc(OCCO)c3)N2C1=O,0.231
13,CC(C)(C)OC(=O)CC[C@]1(C(=O)N2CCOCC2)N=C(c2ccc(OCCCO)cc2)O[C@H]1c1ccccc1CN=[N+]=[N-],1.19
14,CC(C)[C@@H](C(=O)O)n1cc(-c2ccccc2)nn1,1.15
15,NCCCC[C@@H]1NC(=O)[C@H]2C[C@@H](C(=O)NCc3ccc(F)cc3)[C@@H](c3ccc(O)cc3)N2C1=O,1.2
16,O=C1OCCC=C[C@H]2OC34C=CCN(c5ccc(Cl)cc5)C(=O)[C@H]3N(CCO)C(=O)[C@@H]4C12 (some centres undefined),-0.524
17,O=C1O[C@@H](c2ccccc2)[C@@H](c2ccccc2)N2[C@@H](c3ccc(O)cc3)[C@]3(C(=O)Nc4ccc(C#CC5=CCCCC5)cc43)[C@@H](C(=O)N3CCCCCCC3)[C@H]12,1.32
